CASP6 VEID inh = inhibitors of human caspase-6. 0.53% of 350,000 active. inhibition, % at 12.5 µM. AID 686996. purified caspase-6, Z-VEID-R110 cleavage fluorescence;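 active = mean inhibition across replicates at least about 35%, with every replicate also reaching that limit, limit read from the data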;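 note: 0% = median of neutral control wells and 100% = no fluorescence left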
Target sequence (P55212 24-179 limits assumed): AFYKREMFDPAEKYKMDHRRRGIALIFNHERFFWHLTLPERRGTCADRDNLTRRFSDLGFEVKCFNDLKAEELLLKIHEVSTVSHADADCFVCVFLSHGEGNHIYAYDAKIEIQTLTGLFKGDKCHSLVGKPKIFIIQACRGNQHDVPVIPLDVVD
Target sequence (P55212 194-293 limits assumed): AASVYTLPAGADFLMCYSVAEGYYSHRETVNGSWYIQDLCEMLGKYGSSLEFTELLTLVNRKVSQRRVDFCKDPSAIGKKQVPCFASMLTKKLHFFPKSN
LEDGF integ inh = blocks HIV-1 LEDGF/p75-dependent DNA integration; TR-FRET IN-LEDGF/p75 DNA integration, Eu/Cy5; inhibition, % at 3.7 µM; 0.64% of 370,000 active; AID 743269;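 active = inhibition above the screen-wide mean plus 3 SD, cut at about 13% in these data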;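 note: signal is the Cy5 over europium emission ratio at 671 and 618 nm; 0% = plate median of compound wells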
MBD2 DNA inh = MBD2-methylated oligo binding inhibition; TR-FRET, MBD2 binding to methylated oligonucleotide; inhibition, % at 4.4 µM; 0.31% of 370,000 active; in the data active = inhibition above about 13%
UHRF1 binding = human UHRF1 methylated DNA binding inhibitors; Q96T88; UHRF1 binding to methylated oligo, TR-FRET; inhibition, % at 4.4 µM; 0.75% of 370,000 active; AID 687016; in the data active = inhibition above about 21%;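 note: UHRF1 SRA domain binding a hemimethylated CpG hairpin DNA probe; 0% = median of test compound wells and 100% = reference inhibitor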
Active calls of the source: *; · = no result shown. A selection: hits, their analogues and other compounds. The true share with any hit is near 1.4%.

SMILES | CASP6 VEID inh | LEDGF integ inh | MBD2 DNA inh | UHRF1 binding
Cc1ccc2nc3c(c(C(=O)O)c2c1)CCC3 | 32 | 0 | -3 | 21*
COC(=O)CSC1=C(C#N)C(c2ccc(Cl)cc2)C(C(=O)OC)C(=O)N1 (configuration not stated) | · | 1 | 11 | 23*
C[C@@H]1CN([C@@H](C)CO)C(=O)c2cc(C#C[C@@H](C)O)cnc2O[C@@H]1CN(C)C(=O)c1ccccc1 | 1 | · | · | ·
CCCCn1nnnc1C(CCSC)N1CCN(C/C=C/c2ccccc2)CC1 (configuration not stated) | -1 | 2 | -5 | 0
Cc1nc(C)c(CCNC(=O)c2ccccc2Br)s1 | · | 1 | -1 | 21*
Cc1ccc(NC(=O)CN(C)C(=O)Cn2ncc(Cl)c(Cl)c2=O)cc1 | 41* | -3 | 2 | 6
Cc1nc(Sc2nnnn2C)c2c3c(sc2n1)CCC3 | · | 1 | -3 | 0
S=C(Nc1ccc2nsnc2c1)N1CCCCCC1 | 56* | 5 | -3 | -3
Cc1ccc(NC(=O)CN(C)C(=O)Cc2ccc(Cl)c(Cl)c2)cc1 | -4 | -1 | 1 | 0
O=C(O)CN1C(=O)/C(=C\c2cc(Br)ccc2OCc2ccccc2Cl)SC1=S | 76* | 4 | 0 | -2
C[C@@H]1CN([C@@H](C)CO)C(=O)c2cc(-c3cccc(F)c3)cnc2O[C@H]1CN(C)S(=O)(=O)c1cccc(F)c1 | -1 | · | · | ·
COc1ccc(-c2ccc3n(c2=O)C[C@H]2[C@H](CO)[C@@H](C(=O)N(C)C)[C@@H]3N2Cc2cccnc2)cc1 | 5 | · | · | ·
CC(C)C(=O)N1CCN(c2ccccc2NC(=O)c2cccc3ccccc23)CC1 | 60* | 2 | -2 | -2
CCOC(=O)c1ccccc1NC(=O)COC(=O)C1CCN(S(=O)(=O)c2ccccc2C(=O)OC)CC1 | 60* | -1 | 0 | 2
C[C@H]1CN([C@@H](C)CO)C(=O)CCCn2cc(nn2)CO[C@@H]1CN(C)Cc1ccc2c(c1)OCO2 | 0 | · | · | ·
COCCOc1ccc(C(F)(F)F)cc1NC(=O)c1ccc(C)cc1 | · | 5 | -7 | -4
O=C(Nc1cccc(F)c1)N1CCCCN2[C@H](CO)[C@@H](c3ccc(C#CC4CC4)cc3)[C@H]2C1 | -2 | · | · | ·
CC(OC(=O)c1nn(C)c(=O)c2ccccc12)C(=O)NC1CCCCC1C (configuration not stated) | -4 | -4 | -1 | 26*
C[C@@H]1CN([C@H](C)CO)C(=O)c2cc(C#CCN(C)C)cnc2O[C@@H]1CN(C)Cc1ccc(F)cc1 | 1 | · | · | ·
CCC(=O)Nc1ccc(N2CCOCC2)c(S(=O)(=O)Nc2ccc(Cl)cc2)c1 | 5 | 2 | -2 | 45*
O=C(C[C@H]1C[C@@H]2c3cc(NC(=O)c4ccc5c(c4)OCO5)ccc3O[C@@H]2[C@H](CO)O1)NCc1ccc(Cl)cc1 | -2 | · | · | ·
O=S(=O)(c1ccc2nc(N3CCN(c4ccc(F)cc4)CC3)ccc2c1)N1CCCCC1 | 1 | 5 | 12 | 24*
CCOC(=O)C(C)Oc1cc(Cl)c(C=O)cc1OC (configuration not stated) | 1 | 2 | -1 | 62*
CO[C@@H]1CN(C)C(=O)c2cc(NC(=O)Nc3cc(F)ccc3F)ccc2OC[C@H](C)N(C(=O)c2cnccn2)C[C@H]1C | 0 | · | · | ·
O=C(c1cccc(NS(=O)(=O)c2ccccc2)c1)N1CCCC1 | -1 | 0 | 1 | -1
SMILES | CASP6 VEID inh | LEDGF integ inh | MBD2 DNA inh | UHRF1 binding
O=C(CN1CCN(S(=O)(=O)c2ccccc2F)CC1)Nc1ccnn1C1CCCC1 | 0 | -8 | 3 | 0
CCOC(=O)c1oc2ccccc2c1NC(=O)C(C)(C)C | 1 | -2 | 6 | 52*
COc1ccc(N2CC(C(=O)Nc3ncccc3C)CC2=O)cc1 (configuration not stated) | · | 2 | 2 | 27*
O=C1Nc2cccnc2N(C(=O)CCl)c2ccccc21 | 47* | 0 | -3 | 0
O=C(NCC[C@H]1CC[C@@H](NS(=O)(=O)c2cccc(F)c2)[C@H](CO)O1)C1CCCCC1 | 1 | · | · | ·
CCOc1ccc(S(=O)(=O)NCc2ccncc2)cc1NC(=O)c1ccccc1 | -2 | 0 | 4 | -2
O=C(N/N=C/c1ccoc1)c1ccccc1O | 50* | -2 | -1 | -3
CCC(=O)N(C)C[C@@H]1Oc2ncc(-c3ccc(F)cc3)cc2C(=O)N([C@H](C)CO)C[C@@H]1C | 1 | · | · | ·
O=C(C1CCCC1)N1[C@H](CO)[C@@H]2c3ccccc3N(S(=O)(=O)c3ccc(F)cc3)C[C@@H]21 | -1 | · | · | ·
CCOC(=O)c1[nH]c(C)c(C(=O)OCc2c(C)noc2C)c1C | · | -2 | 5 | 22*
C[C@H](NC(=O)C[C@H]1C[C@H]2c3cc(NC(=O)CC4CC4)ccc3O[C@H]2[C@H](CO)O1)c1ccccc1 | 3 | · | · | ·
Cc1noc(C)c1NC(=O)N(C)C[C@@H]1OCCCC[C@@H](C)Oc2ccc(NC(=O)Nc3cccc4ccccc34)cc2C(=O)N([C@@H](C)CO)C[C@@H]1C | 0 | · | · | ·
COCCNC(=O)C[C@@H]1CC[C@@H]2[C@H](COc3ccc(NC(=O)c4cnccn4)cc3C(=O)N2C)O1 | -2 | · | · | ·
O=S(=O)(N[C@@H]1CC[C@@H](CCn2cc(-c3ccc(F)cc3)nn2)O[C@H]1CO)c1ccccc1F | -1 | · | · | ·
COc1ccc(NC2=C(NCCO)C(=O)c3ccccc3C2=O)cc1 | 88* | 7 | -4 | 11
COc1cc(C(=O)OCC(=O)N2CCCC2=O)cc(OC)c1C | 37* | -1 | 4 | 12
COc1cc(OC)cc(C(=O)NNC(=O)CNC(=O)c2cccs2)c1 | 62* | 2 | -8 | 0
CN(C)c1cccc(C(=O)OCc2cc(=O)oc3cc(O)ccc23)c1 | · | 5 | 8 | 24*
CC1CC(C)CN(C(=O)c2cc3cc(Br)cc(Br)c3o2)C1 (configuration not stated) | -1 | -6 | 3 | 47*
COc1ccc(NC(=S)N(CCCN2CCC(C)CC2)Cc2cccs2)cc1 | -4 | 1 | 1 | -2
NC(=O)c1c(NC(=O)c2ccco2)sc2c1CCC2 | · | -2 | -2 | -2
O=C(CN1C(=O)S/C(=C\C=C\c2ccccc2)C1=O)Nc1ccc(C(=O)O)cc1 | 44* | -5 | -1 | 0
Cc1noc(C)c1NC(=O)Nc1ccc2c(c1)CC(=O)N([C@@H](C)CO)C[C@H](C)[C@@H](CN(C)S(=O)(=O)c1ccc(Cl)cc1)O2 | 1 | · | · | ·
COc1ccc(S(=O)(=O)N2C[C@@H](O)COC[C@@H]3O[C@@H](CC(=O)NCCN4CCCCC4)CC[C@H]32)cc1 | -2 | · | · | ·
O=c1oc2ccccc2c(NCCO)c1[N+](=O)[O-] | 3 | 1 | 1 | 41*
O=C(O)CN1C(=O)/C(=C\c2cc(Br)ccc2OCc2ccc([N+](=O)[O-])cc2)SC1=S | 55* | -1 | 2 | -4
CCOC(=O)C(Cc1ccc(OC)c([N+](=O)[O-])c1)NC(=O)CCC(=O)Nc1ccc(OC)cc1 (configuration not stated) | -2 | 7 | -6 | 28*
COc1ccc2c3c([nH]c2c1)[C@H](CO)N(Cc1nccs1)CC31CCN(C(=O)C2CC2)CC1 | 1 | · | · | ·

High-throughput results (PubChem)
